Reference: PubChem BioAssay (Tox21)
Inconclusive results are not listed. Activity calls are given as the source filed them. Calls follow the shape of the dose curve; as a rule, active = well fitted cell-killing curve with a large enough effect in the repeat runs; inconclusive = weak or mixed curves, or effect the other way; inactive = flat fitted curve, though single readings scatter.

Test: qHTS assay to identify small molecule antagonists of the estrogen related receptor signaling pathway with the pleiotropic PPARgamma coactivator (PGC) cell viability counter screen (AID 1224822;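 also: viability read after 17.5 h compound exposure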)
Settings: ERR/PGC reporter cell line viability counter screen; series mostly up to 46.1 µM; viability change, negative = cytotoxic: at the top concentration
How it was run: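 PGC/ERR cells were seeded at 2,000 cells/well, rested 6 h at 37 C/5% CO2, then given compounds in DMSO by pin tool and incubated 17.5 h at 37 C. Viability came from CellTiter-Fluor fluorescence after 30 min.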
% is scaled to controls: 0 for no effect and ±100 for the full control effect.

Structure (SMILES) | viability change, negative = cytotoxic
NS(=O)(=O)c1ccc(-n2nc(C(F)(F)F)cc2-c2ccc(Cl)cc2)cc1 | -11.4% (inactive)
NCCCNCCCCNCCCN | -4.23% (inactive)
N[C@H](C(=O)O)c1cc(O)cc(O)c1 | -4.22% (inactive)
N[C@@H](Cn1ccc(=O)c(O)c1)C(=O)O | -9.07% (inactive)
O=C(c1ccc2c(c1)OCCO2)N1CCCCC1 | 2.35% (inactive)
CNC(=O)c1cc2c(cn1)[nH]c1ccccc12 | 4.48% (inactive)
CN1CCc2ccccc2Cc2[nH]c3ccccc3c2CC1 | -4.49% (inactive)
C[C@H](NC(=O)/C(C#N)=C/c1ccc(O)c(O)c1)c1ccccc1 | 2.27% (inactive)
COc1cc(N)c(Cl)cc1C(=O)OCCN1CCCCC1 | 6.37% (inactive)
C[C@](Cc1ccc(O)c(O)c1)(NN)C(=O)O | 2.38% (inactive)
NCCCC(=O)O | -4.34% (inactive)
COc1ccc(Br)cc1S(=O)(=O)NC(=O)/C=C/c1ccccc1Cc1ccc2ccccc2c1 | 0.095% (inactive)
O=c1[nH]c2ccccc2c2ccccc12 | -3.67% (inactive)
CSc1nc(N)c2ncn([C@@H]3O[C@H](COP(=O)(O)OP(=O)(O)O)C(O)[C@H]3O)c2n1 (some centres undefined) | 3.44% (inactive)
CN(C)CCCC1(c2ccc(F)cc2)OCc2cc(C#N)ccc21 (centres undefined) | -8.74% (inactive)
O=C1NC(=O)/C(=C/c2ccc3nccnc3c2)S1 | -14.4% (inactive)
[Li+] | 4.79% (inactive)

Structure (SMILES) | viability change, negative = cytotoxic
O=C(O)C1CCCNC1 (centres undefined) | 3.34% (inactive)
COC(=O)C(N)Cc1ccc(Cl)cc1 (centres undefined) | -1.89% (inactive)
CC[C@H]1OC(=O)[C@H](C)[C@@H](O[C@H]2C[C@@](C)(OC)[C@@H](O)[C@H](C)O2)[C@H](C)[C@@H](O[C@@H]2O[C@H](C)C[C@H](NC)[C@H]2O)[C@](C)(O)C[C@@H](C)CN(C)[C@H](C)[C@@H](O)[C@]1(C)O | -4.83% (inactive)
Cn1cnc2c(NCc3ccccc3)nc(NCCO)nc21 | 2.85% (inactive)
N[C@H](CCCP(=O)(O)O)C(=O)O | 7.82% (inactive)
CN(CCCOc1ccc(Cc2ccccc2)cc1)CCC(=O)O | -4.71% (inactive)
O=Nc1ccc2oc(=O)ccc2c1 | -11.2% (inactive)
CC(=O)O[C@H]1Cc2ccccc2N(C(N)=O)c2ccccc21 | 10.1% (inactive)
CC1CNCCN1S(=O)(=O)c1cccc2cnccc12 (centres undefined) | 17% (inactive)
NC(N)=NC(N)=Nc1ccccc1 | 9.93% (inactive)
CN1[C@@H](CC(=O)c2ccccc2)CCC[C@H]1C[C@H](O)c1ccccc1 | -12.6% (inactive)
COc1ccc(NC(=O)/C=C/c2ccc(Cl)cc2)cc1 | -18.8% (inactive)
CC[C@H](NC(=O)c1c(C)c(-c2ccccc2)nc2ccccc12)c1ccccc1 | -9.67% (inactive)
Cc1cccc(C)c1OCC(N)C(C)C (centres undefined) | 4.15% (inactive)
CC(=O)O[C@H]1C[C@@H]2CC[C@@H]3[C@H](CC[C@@]4(C)[C@H]3C[C@H]([N+]3(C)CCCCC3)[C@@H]4OC(C)=O)[C@@]2(C)C[C@@H]1[N+]1(C)CCCCC1 | 12.5% (inactive)
COc1cc(/C=C(\C#N)C(=O)c2ccc(O)c(O)c2)cc(I)c1O | -4.39% (inactive)
CN1Cc2sccc2C(c2ccc(O)c(O)c2)C1 (centres undefined) | -9.93% (inactive)
